According to the supplement of paper PMC10849652:
Of roughly 8,800 targets only a part is listed; those with a hit were picked by preference. About 0.5% of all pairs of compound and target were hits.

Tests used:
Experiment in all cases: log2 fold change, soluble protein after heating vs DMSO (PISA); higher = thermal stabilisation; K562 lysate, 10 uM; active = over 0.2 and 3.5 SD of the protein, either way, in both replicates (recomputed)
[1] = compound: C1=CC=C(C=C1)[C@H](COC2=CC3=C(C=C2)NC(=O)N3)NC(=O)C4=CC=CN(C4=O)CC5=CC(=C(C=C5)F)F
Outline: (§1)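 Log-two fold change in thermal stability relative to solvent controls is reported from duplicates. For each sample, crude K562 extract from dounce-homogenised pellets in PBS pH 7.4 with 1 mM MgCl2, at 1 mg/mL protein, was treated with 10 μM compound for 30 min. Aliquots heated for 3 min across 48°C-58°C were pooled, brought to 0.5% NP-40 at 4°C and cleared at 21,000xg for 90 min. The supernatant was quantified by TMTpro 16plex LC-MS/MS with channel sums equalised.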

[2] = compound: CC1=C(SC2=C1C(=N[C@H](C3=NN=C(N32)C)CC(=O)N)C4=CC=C(C=C4)Cl)C
Outline: as §1

[3] = compound: CC1=C2C(=CC=C1)N=C(N(C2=O)C3=CC=CC=C3C)CN4C=NC5=C(N=CN=C54)N
Outline: as §1

[4] = compound: Cc1sc2c(c1C)C(c1ccc(Cl)cc1)=N[C@@H](CC(=O)OC(C)(C)C)c1nnc(C)n1-2
Outline: as §1

[5] = compound: c1ccc([C@@H]2C[C@H]2NC2CCNCC2)cc1
Outline: as §1

Measured: log2 fold change

SEC16A isoform 5 (UniProt O15027)
inactive: [1] -0.013 | [2] -0.005 | [3] 0.067 | [4] 0.036 | [5] 0.011

RAP1B (UniProt F5GZG1)
inactive: [1] -0.082 | [2] -0.124 | [3] 0.023 | [4] -0.019 | [5] -0.282

SASS6 (UniProt Q6UVJ0)
inactive: [1] -0.01 | [2] 0.028 | [3] 0 | [4] 0.021 | [5] 0.037

RBSN (UniProt Q9H1K0)
inactive: [1] 0.031 | [2] 0.076 | [3] 0.087 | [4] 0.117 | [5] -0.019

RPTOR (UniProt Q8N122)
inactive: [1] 0.015 | [2] -0.024 | [3] 0.035 | [4] -0.008 | [5] 0.04

RNPS1 (UniProt Q15287)
UniProt Q15287, sequence (Q15287 whole entry, looked up): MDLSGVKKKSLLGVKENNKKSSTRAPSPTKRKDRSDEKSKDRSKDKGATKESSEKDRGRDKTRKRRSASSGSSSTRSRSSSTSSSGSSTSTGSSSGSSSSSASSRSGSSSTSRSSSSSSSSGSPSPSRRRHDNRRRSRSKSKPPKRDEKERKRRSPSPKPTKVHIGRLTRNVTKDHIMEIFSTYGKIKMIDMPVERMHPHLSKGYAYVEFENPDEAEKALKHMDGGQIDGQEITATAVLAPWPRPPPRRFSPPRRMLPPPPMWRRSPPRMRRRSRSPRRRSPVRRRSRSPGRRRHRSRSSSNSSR
inactive: [1] 0.014 | [2] -0.003 | [3] 0.06 | [4] 0.036 | [5] 0.016

RAB1B (UniProt Q9H0U4)
UniProt Q9H0U4, sequence (Q9H0U4 whole entry, looked up): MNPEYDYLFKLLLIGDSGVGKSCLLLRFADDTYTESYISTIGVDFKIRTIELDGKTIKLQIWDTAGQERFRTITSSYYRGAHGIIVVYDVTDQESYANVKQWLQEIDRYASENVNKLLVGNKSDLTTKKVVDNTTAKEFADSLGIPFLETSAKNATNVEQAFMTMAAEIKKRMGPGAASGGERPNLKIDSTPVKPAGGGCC
inactive: [1] -0.015 | [2] 0.021 | [3] 0.056 | [4] 0.013 | [5] -0.17

RDX (UniProt P35241)
inactive: [1] -0.029 | [2] -0.036 | [3] 0.003 | [4] 0.025 | [5] 0.148

RPS6KB1 (UniProt P23443)
inactive: [1] 0.029 | [2] -0.051 | [3] 0.027 | [4] 0.023 | [5] -0.018

RETREG2 (UniProt Q8NC44)
inactive: [1] -0.095 | [2] 0.016 | [3] 0.084 | [5] 0.004

RNASEH1 (UniProt O60930)
inactive: [5] 0.11

RHOU (UniProt Q7L0Q8)
UniProt Q7L0Q8, sequence (Q7L0Q8 whole entry, looked up): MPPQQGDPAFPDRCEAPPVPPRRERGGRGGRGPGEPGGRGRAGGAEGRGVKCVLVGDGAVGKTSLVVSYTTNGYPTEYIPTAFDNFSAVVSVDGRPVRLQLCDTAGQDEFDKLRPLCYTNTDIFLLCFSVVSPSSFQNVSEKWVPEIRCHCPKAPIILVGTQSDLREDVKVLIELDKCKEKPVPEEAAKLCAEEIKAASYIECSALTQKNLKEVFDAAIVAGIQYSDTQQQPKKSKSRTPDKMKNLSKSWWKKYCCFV
inactive: [3] 0.065 | [4] -0.1 | [5] -0.015

SEMA4G isoform 2 (UniProt Q9NTN9)
inactive: [3] 0.105 | [4] 0.021 | [5] 0.066

RAF1 isoform 2 (UniProt P04049)
inactive: [1] 0.024 | [2] 0.035 | [3] -0.104 | [4] -0.017 | [5] 0.013

RBM45 (UniProt Q8IUH3)
inactive: [5] -0.026

SERAC1 (UniProt Q96JX3)
inactive: [1] -0.122 | [2] 0.145 | [4] 0.11 | [5] 0.065

RAB5IF isoform 5 (UniProt Q9BUV8)
UniProt Q9BUV8, sequence (Q9BUV8 whole entry, looked up): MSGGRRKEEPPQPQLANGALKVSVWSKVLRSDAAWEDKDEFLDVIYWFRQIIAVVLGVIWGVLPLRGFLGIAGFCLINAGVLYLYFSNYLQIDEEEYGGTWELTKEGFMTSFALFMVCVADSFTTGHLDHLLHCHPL
inactive: [1] 0.01 | [2] -0.096 | [3] 0.019 | [4] -0.085 | [5] 0.364

QSER1, A0A3B3IRW6
inactive: [3] 0.047 | [4] -0.027

SCNM1 (UniProt Q9BWG6)
inactive: [4] -0.332 | [5] 0.014

RNF24 isoform 2 (UniProt Q9Y225)
UniProt Q9Y225, sequence (Q9Y225 whole entry, looked up): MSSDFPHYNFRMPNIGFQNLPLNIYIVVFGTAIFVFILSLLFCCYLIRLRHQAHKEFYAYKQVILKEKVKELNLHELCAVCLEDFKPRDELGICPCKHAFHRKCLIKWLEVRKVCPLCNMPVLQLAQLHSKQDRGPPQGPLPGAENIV
inactive: [1] -0.219 | [2] 0.037 | [5] -0.115

SATB2 (UniProt Q9UPW6)
UniProt Q9UPW6, sequence (Q9UPW6 whole entry, looked up): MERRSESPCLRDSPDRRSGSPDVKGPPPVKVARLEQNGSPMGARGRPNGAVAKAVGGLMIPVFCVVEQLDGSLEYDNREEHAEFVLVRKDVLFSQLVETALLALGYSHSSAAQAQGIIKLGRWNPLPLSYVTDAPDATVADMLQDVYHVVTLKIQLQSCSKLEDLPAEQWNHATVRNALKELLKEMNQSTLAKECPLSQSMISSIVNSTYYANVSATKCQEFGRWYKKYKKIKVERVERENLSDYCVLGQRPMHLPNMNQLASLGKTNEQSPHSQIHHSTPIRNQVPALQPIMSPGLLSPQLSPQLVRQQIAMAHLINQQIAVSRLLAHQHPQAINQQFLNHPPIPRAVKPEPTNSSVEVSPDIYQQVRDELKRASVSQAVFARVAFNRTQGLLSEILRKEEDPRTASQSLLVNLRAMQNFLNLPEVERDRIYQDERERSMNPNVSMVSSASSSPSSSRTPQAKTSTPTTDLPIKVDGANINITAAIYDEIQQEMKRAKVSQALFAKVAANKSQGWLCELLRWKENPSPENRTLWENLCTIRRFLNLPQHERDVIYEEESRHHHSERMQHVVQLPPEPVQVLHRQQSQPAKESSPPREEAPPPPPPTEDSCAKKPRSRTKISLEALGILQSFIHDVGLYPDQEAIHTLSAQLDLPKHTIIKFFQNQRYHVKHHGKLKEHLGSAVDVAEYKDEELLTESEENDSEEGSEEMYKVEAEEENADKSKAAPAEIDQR
inactive: [3] -0.019 | [4] 0.021 | [5] -0.045

RAPGEF2, A0A2R8YGD3
active: [5] -0.32
inactive: [1] -0.043 | [2] 0.021 | [3] -0.046 | [4] -0.003

QTRT2 isoform 4 (UniProt Q9H974)
inactive: [1] -0.004 | [2] 0.014 | [3] -0.03 | [4] -0.019 | [5] -0.157

RABGGTB (UniProt P53611)
inactive: [1] -0.102 | [2] -0.01 | [3] 0.005 | [4] -0.048 | [5] -0.017

RNPC3 (UniProt Q96LT9)
inactive: [4] -0.029 | [5] -0.034

RXRA (UniProt P19793)
inactive: [4] 0.167 | [5] -0.149

RANBP2 (UniProt P49792)
UniProt P49792, sequence (P49792 whole entry, looked up): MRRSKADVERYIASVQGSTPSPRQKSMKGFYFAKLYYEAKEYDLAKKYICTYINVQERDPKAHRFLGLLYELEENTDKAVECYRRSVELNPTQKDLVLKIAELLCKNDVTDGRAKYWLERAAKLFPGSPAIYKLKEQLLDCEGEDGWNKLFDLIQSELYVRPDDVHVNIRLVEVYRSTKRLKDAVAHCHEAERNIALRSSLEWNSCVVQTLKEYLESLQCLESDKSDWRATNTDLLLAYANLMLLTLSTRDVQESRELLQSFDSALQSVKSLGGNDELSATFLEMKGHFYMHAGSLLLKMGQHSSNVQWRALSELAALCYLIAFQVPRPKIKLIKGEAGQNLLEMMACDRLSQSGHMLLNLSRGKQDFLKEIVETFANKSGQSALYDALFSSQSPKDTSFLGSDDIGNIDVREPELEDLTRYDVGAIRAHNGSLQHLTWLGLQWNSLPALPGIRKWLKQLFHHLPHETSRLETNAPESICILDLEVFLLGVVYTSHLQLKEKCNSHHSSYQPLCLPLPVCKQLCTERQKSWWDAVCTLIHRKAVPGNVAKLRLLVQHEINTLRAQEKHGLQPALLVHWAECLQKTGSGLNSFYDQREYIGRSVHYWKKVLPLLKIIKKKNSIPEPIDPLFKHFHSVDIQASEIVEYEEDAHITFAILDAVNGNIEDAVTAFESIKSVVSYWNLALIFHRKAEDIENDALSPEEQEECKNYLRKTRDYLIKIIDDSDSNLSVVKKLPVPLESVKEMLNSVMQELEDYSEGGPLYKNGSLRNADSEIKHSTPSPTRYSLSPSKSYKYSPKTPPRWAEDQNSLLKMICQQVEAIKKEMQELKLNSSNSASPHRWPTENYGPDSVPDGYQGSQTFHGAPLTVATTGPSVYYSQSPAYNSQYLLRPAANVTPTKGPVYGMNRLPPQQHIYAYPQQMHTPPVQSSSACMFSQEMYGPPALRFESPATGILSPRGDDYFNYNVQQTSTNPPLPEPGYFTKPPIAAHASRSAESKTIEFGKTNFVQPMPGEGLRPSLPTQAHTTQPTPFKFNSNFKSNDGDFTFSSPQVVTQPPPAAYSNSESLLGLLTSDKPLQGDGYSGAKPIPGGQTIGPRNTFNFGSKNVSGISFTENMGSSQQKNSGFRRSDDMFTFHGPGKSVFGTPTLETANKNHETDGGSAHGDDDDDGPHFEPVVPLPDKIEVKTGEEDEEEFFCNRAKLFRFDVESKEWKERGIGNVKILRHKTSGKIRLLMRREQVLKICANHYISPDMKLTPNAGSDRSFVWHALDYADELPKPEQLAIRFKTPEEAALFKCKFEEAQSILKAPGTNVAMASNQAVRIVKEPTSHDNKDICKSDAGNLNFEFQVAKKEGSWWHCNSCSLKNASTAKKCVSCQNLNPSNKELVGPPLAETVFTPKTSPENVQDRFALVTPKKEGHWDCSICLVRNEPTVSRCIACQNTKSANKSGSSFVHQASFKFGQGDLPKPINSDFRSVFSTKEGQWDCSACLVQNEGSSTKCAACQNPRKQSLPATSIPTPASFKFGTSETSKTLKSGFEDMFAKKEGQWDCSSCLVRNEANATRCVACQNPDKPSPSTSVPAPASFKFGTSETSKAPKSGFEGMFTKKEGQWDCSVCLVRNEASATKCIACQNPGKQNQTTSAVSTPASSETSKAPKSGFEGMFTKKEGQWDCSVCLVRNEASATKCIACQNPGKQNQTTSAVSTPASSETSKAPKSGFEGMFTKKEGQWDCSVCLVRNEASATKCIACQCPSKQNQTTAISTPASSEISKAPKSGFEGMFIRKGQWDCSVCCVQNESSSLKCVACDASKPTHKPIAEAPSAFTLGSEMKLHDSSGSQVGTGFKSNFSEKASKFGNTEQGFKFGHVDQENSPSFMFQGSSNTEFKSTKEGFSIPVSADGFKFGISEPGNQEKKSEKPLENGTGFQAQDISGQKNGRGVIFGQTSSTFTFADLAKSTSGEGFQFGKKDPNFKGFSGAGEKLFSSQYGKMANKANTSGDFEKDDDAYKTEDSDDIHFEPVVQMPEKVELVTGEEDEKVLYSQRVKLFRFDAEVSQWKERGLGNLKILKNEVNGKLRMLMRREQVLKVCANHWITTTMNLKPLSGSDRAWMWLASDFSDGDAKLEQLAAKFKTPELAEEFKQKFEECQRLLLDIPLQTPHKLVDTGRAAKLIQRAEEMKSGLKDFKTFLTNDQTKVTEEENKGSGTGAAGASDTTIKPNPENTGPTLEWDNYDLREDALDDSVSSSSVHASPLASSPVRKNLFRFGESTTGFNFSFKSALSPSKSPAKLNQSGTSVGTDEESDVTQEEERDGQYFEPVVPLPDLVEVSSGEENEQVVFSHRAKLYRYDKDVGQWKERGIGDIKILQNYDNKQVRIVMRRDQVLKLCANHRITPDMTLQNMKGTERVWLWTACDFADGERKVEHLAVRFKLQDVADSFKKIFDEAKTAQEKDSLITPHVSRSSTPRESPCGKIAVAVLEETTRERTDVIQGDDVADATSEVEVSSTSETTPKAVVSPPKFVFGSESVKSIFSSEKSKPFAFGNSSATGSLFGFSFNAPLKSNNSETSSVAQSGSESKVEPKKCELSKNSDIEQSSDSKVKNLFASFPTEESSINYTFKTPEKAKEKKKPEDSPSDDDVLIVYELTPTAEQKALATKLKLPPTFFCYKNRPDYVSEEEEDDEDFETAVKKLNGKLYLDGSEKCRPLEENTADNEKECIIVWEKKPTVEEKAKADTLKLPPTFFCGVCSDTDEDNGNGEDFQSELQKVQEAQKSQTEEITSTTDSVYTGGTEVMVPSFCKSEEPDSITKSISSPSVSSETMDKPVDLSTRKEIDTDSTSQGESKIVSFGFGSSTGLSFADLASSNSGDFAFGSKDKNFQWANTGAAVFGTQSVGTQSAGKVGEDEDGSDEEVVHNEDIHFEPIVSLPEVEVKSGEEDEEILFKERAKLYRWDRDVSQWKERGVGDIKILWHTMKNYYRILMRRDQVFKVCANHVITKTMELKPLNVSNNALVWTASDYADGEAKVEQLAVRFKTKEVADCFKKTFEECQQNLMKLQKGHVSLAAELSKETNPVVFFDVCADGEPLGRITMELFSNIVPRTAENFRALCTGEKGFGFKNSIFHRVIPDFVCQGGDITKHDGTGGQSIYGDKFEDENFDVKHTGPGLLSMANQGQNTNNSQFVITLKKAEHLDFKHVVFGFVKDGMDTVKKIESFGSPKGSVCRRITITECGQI
inactive: [1] -0.019 | [2] -0.009 | [3] 0.002 | [4] 0.003 | [5] 0.02

RYR1 (UniProt P21817)
inactive: [1] -0.011 | [2] -0.028 | [4] -0.093 | [5] -0.055

SEC16A isoform 3 (UniProt O15027)
inactive: [4] -0.006
